Source: PubChem BioAssay (Sanford-Burnham Center for Chemical Genomics)
PHOSPHO1 inh: inhibitors of human PHOSPHO1 phosphatase. Q8TCT1. recombinant PHOSPHO1, absorbance phosphatase assay. inhibition, % at 13.3 µM. 1.1% of 290,000 active; in the data active = inhibition above about 60%
Target sequence (Q8TCT1 whole entry, looked up): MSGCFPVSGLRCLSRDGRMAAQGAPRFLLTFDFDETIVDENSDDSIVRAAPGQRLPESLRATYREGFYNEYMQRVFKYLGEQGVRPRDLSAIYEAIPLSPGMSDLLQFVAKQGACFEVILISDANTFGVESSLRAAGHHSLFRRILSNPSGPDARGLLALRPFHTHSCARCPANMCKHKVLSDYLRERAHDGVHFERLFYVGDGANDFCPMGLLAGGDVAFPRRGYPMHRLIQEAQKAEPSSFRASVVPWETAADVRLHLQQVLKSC
APOBEC3G inh: blocks human APOBEC3G single-stranded DNA deamination; Q9HC16; recombinant A3G, ssDNA deamination FAM/TAMRA fluorescence; inhibition, % at 20 µM; 0.28% of 330,000 active;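 active = inhibition of at least 40% at 20 µM, with no more than 30% in the related APOBEC3A deaminase screen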
A3A deaminase: blocks human APOBEC3A ssDNA deamination. recombinant A3A, FAM/TAMRA ssDNA deamination fluorescence. 0.41% of 330,000 active. P31941. inhibition, % at 20 µM;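 active = at least 40% inhibition at 20 µM here, with at most 30% in a related deaminase screen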
Target sequence (P31941 whole entry, looked up): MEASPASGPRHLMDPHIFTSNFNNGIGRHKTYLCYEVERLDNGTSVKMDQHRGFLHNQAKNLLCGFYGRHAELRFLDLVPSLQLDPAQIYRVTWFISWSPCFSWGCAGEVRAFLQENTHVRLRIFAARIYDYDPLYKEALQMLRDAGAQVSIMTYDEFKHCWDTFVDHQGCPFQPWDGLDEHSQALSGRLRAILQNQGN
PABP1 MLLE inh: inhibitors of microRNA-mediated deadenylation, human PABP1 MLLE binding; 0.36% of 360,000 active; inhibition, % at 20 µM; AID 588489; GST-MLLE / FITC-PAM2 fluorescence polarization; in the data active = inhibition above about 35%, passing the limit was not always enough
PABP polyA inh: blocks human PABP binding to poly(A) RNA | calls only at 35 µM | fluorescence polarization | P11940 | 1% of 290,000 active;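 note: calls also rest on retests at 20 µM and on dose response follow-up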
eIF4H inh: inhibitors of RNA binding by human eIF4H. Q15056. eIF4H fluorescence polarization binding assay. inhibition, % at 35 µM. 0.94% of 290,000 active. AID 2012;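 note: calls also rest on retests at 20 µM and on dose response follow-up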
A number is an active result; n = inactive; u = inconclusive; x = no result shown; + = active, no number. In the library only some 2.6% were active in any assay of this set; here they are far more common. Unless noted, the rule behind the calls is not given here.

SMILES	PHOSPHO1 inh	APOBEC3G inh	A3A deaminase	PABP1 MLLE inh	PABP polyA inh	eIF4H inh
CCCN1CCc2[nH]c(=S)[nH]c(=O)c2C1	n	n	n	47	n	n
Nc1c(-c2ccccc2)nc(Cl)nc1-c1ccccc1	n	n	n	n	n	n
O=C1C(Br)=C(c2ccccc2)C(c2ccccc2)=C1c1ccccc1	x	x	x	n	x	x
COc1ccccc1Nc1ncc(-c2cccs2)s1	82.0	n	n	n	n	n
O=C(Nc1cccc(Cl)c1)c1cc(N=Nc2ccc([N+](=O)[O-])cc2Cl)ccc1O	n	n	n	n	+	n
O=C1NN(c2cccc(Br)c2)C(=O)/C1=C/c1ccc(-c2cc([N+](=O)[O-])ccc2O)o1	n	n	n	n	n	96
CCOC(=O)C1(Cc2cccc(F)c2)CCN(C(=O)c2ccoc2C)CC1	62.8	n	n	n	n	n
CN1CCC(N(C)S(=O)(=O)c2ccc(NC(=O)COc3ccc(Cl)cc3)cc2)CC1	x	n	n	n	x	x
CN(CC(=O)O)S(=O)(=O)c1cccs1	n	n	n	n	n	n
CC1CN(C2=Nc3cccc4cccc2c34)CC(C)O1 (stereo unspecified)	n	n	n	n	+	n
CCOC(=O)N1CCc2c(sc(NC(=O)CN3CCOCC3)c2C#N)C1	n	n	n	n	n	n
CCOC(=O)C1=C(C)Nc2nc(=S)[nH]n2C1c1ccc(Cl)cc1 (stereo unspecified)	97	n	n	n	n	n
CCOc1ccc(-c2nnc(SCC(=O)Nc3ccc4c(c3)c3ccccc3n4CC)n2N)cc1	79	n	n	n	n	n
Cc1ccc(C(=O)N2CCC(N3CCC(C(=O)N4CCOCC4)CC3)CC2)cc1	x	x	x	n	x	x
CN(C)CCNC(=O)COc1ccc(C23CC4CC(CC(C4)C2)C3)cc1	66.2	n	n	n	n	n
COc1ccc(C(=S)N2CCC(C(N)=O)CC2)cc1Br	n	n	n	42	n	n
Cc1ccc(C(=O)O)cc1NC(=S)NC(=O)c1ccc(-c2ccc(Cl)cc2)o1	n	n	n	51	n	n
CC(=O)c1c(C)[nH]c(C(=O)CSc2nnc(CN3CCCCCC3=O)n2-c2ccccn2)c1C	67	n	n	n	n	n
C[C@H](CO)NC(=O)c1[nH]cnc1C(=O)Nc1cccc(Cl)c1	x	x	x	n	x	x
Cc1csc(NC(=O)c2ccc(S(=O)(=O)N(C)c3ccccc3)cc2)n1	86	n	n	n	n	n
O=C(NC(=S)N1CCN(c2ccc([N+](=O)[O-])cc2)CC1)c1ccccc1F	n	n	n	n	n	n
Cc1cc([N+](=O)[O-])nn1CC(=O)N/N=C/c1ccccc1O	n	n	n	n	n	n
Cc1sc(NC(=O)CCCC(=O)O)c(C(N)=O)c1-c1ccccc1	n	n	n	35.2	n	n
COc1ccccc1/C=C(/C(=O)OCC(=O)N(C)Cc1ccccc1)c1ccccc1	n	n	n	n	n	n
C=CCCC(=O)Nc1nc(C)c(-c2csc(Nc3cccc(OC)c3)n2)s1	103.5	n	n	n	n	n
SMILES	PHOSPHO1 inh	APOBEC3G inh	A3A deaminase	PABP1 MLLE inh	PABP polyA inh	eIF4H inh
O=C(COc1ccc(Cl)cc1Cl)Nc1cccnc1	n	n	n	n	n	n
CC(=O)Oc1cc2c(C(C)=O)coc2c2ccccc12	n	n	n	n	n	n
C=CCNC(=O)CSc1nnc(-c2ccccn2)n1Cc1ccccc1	n	n	n	n	+	u
CC(=O)c1cccc(NC(=O)CN2C(=O)NC(C)(c3ccc4c(c3)OCCCO4)C2=O)c1 (stereo unspecified)	x	n	n	n	x	x
O=S(=O)(c1ccc(F)cc1)N1CN(Cc2ccco2)c2nc3ccccc3nc21	n	n	n	n	+	122
Cc1ccc(CSc2sc(C(=O)c3ccccc3)c(N)c2C#N)cc1	97	n	n	n	n	n
C=CCn1c(SCC(=O)NCC2CCCO2)nc2sc(CC)cc2c1=O (stereo unspecified)	x	n	n	n	x	x
COc1cccc(Nc2nc(-c3sc(NC(=O)CC(C)C)nc3C)cs2)c1	103.5	n	n	n	n	n
N#Cc1ccc(-c2ccc(Cl)cc2)nc1SCC(=O)c1cccc(Cl)c1	76	n	n	n	n	n
Cn1cccc1Cc1nnc(SCC(=O)N2CCN(c3ccccc3)CC2)n1-c1ccc(F)cc1	70	n	n	n	n	n
CC(C)CCNC(=O)Cc1csc(-c2ccccc2)n1	n	n	n	n	n	n
Cc1cnc(C(=O)NCc2ccc(Cl)cc2Cl)cn1	n	n	n	n	+	+
O=C(NC(=S)Nc1ccc2oc(=O)ccc2c1)c1cc2ccccc2o1	n	n	n	n	n	n
O=C(O)c1ccc(CN2C(=O)c3ccc(C(=O)O)cc3C2=O)cc1	n	n	n	n	n	n
O=C(CSc1nnc(Nc2ccccc2)s1)NCc1ccco1	n	n	n	n	n	n
CCn1c(CSc2nccn2C)nc2cc(C(=O)O)ccc21	n	n	n	51.0	+	114.8
CCOc1ccccc1Nc1nc(-c2sc(NC(=O)c3ccco3)nc2C)cs1	n	n	n	n	n	n
O=C(c1nc2n(n1)C(c1ccc(Cl)cc1)C=C(c1ccccc1)N2)N1CCOCC1 (stereo unspecified)	n	n	n	n	+	66
O=S1(=O)CCC(NC(=S)SCCOc2ccccc2)C1 (stereo unspecified)	n	n	n	40	n	n
Cc1ccc(C2Nc3ccccc3NC3=C2C(=O)CC(C)(C)C3)c(O)c1 (stereo unspecified)	n	n	n	n	n	u
CC1=C(C(=O)O)N2C(=O)C(NC(=O)c3ccc(F)cc3)C2SC1 (stereo unspecified)	x	n	n	43	x	x
Cc1ccc(NC(=O)[C@@H]2O[C@H](CO)[C@H](O)[C@H](O)[C@H]2O)cc1C(F)(F)F	x	x	x	n	x	x
O=S(OCCN1CCOCC1)C(c1ccccc1)c1ccccc1 (stereo unspecified)	x	x	x	n	x	x
CC(=O)c1cccc(-c2ccnc3c2CC(C(=O)NCc2ccncc2)O3)c1 (stereo unspecified)	x	x	x	n	x	x
CCN(CC(=O)Nc1cc(Cl)ccc1C)C(=O)CCOc1ccccc1C	n	n	n	n	n	n
Cc1cc(-c2n[nH]c(=S)o2)c(C)n1-c1ccccc1	101	n	n	x	n	n
CC(C)Oc1ccc(C(=O)Nc2ccc(N(C)C)cc2)cc1	76.4	n	n	n	n	n
Cc1ccc(Nc2nnc(SCC(=O)NCc3ccco3)s2)cc1	74	x	x	n	n	n
COC(c1ccccc1)c1nnc(CCC(=O)NCCCc2ccccc2)o1 (stereo unspecified)	n	n	n	n	n	n
